From PubChem
This is a sample that favours compounds with a hit; in the whole collection about 2.4% have one here.
D2 antagonist: D2 dopamine receptor (human) antagonism; P14416; HEK293 TREx D2 cells, calcium flux, dopamine EC80; inhibition, % at 10 µM; hit rate 2% among 340,000; AID 485344; in the data active = inhibition above about 30%; inactive = below that, where a call was filed
Target sequence (P14416 whole entry, looked up): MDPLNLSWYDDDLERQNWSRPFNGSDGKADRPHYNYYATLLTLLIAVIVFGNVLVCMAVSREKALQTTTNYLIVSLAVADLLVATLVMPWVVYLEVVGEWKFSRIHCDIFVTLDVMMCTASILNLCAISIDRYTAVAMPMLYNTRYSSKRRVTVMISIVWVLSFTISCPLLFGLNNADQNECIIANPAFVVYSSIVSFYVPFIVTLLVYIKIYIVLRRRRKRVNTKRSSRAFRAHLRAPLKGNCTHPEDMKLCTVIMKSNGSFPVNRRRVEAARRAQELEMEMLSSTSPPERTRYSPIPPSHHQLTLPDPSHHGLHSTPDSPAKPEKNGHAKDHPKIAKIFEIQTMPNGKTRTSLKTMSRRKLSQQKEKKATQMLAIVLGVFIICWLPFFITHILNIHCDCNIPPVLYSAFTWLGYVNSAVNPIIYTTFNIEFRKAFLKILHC
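Measurement of antagonist activity uses fluorescent calcium dye in inducible HEK293 T-REx D2 cells: 10 s baseline, compound addition with 180 s read, EC80 dopamine addition with a further 180 s read.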
D2 PAM-1: positively modulates the human D2 dopamine receptor allosterically; P14416; HEK293 T-REx D2, calcium flux, EC20 dopamine potentiation; potentiation, % at 10 µM; hit rate 0.34% among 340,000;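 active = potentiation over 3 SD above the plate norm, cut at about 30% in these data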
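Primary screen. Calcium kinetics in induced HEK293 T-REx D2 cells: compound pre-addition 180 s, EC20 dopamine, 180 s more.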
D2 ag-1: agonists of human D2 dopamine receptor (beta-arrestin) | P14416 | DiscoveRx PathHunter D2 beta-arrestin, luminescence, 90 min; 100% = 57 uM dopamine signal | activation, % (test concentration not listed) | hit rate 0.084% among 360,000; in the data active = activation above about 40%
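DiscoveRx PathHunter D2 beta-arrestin cells (2,100/well) attached overnight, then compound-stimulated 90 min at 37 C in HBSS/10 mM HEPES/0.1% Tween-20 buffer; beta-galactosidase complementation read by luminescence after 1 h at ambient temperature. Dopamine 57 uM final (EC100) as control.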
D2 ag-2: D2 dopamine receptor (human) agonism | HEK293 T-REx D2 cells, calcium flux agonist mode | activation, % at 2 µM | hit rate 0.53% among 340,000 | AID 485358;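 active = activation over 3 SD above normal in the single-dose calcium agonist read, cut at about 30% in these data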
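Tetracycline-induced HEK293 T-REx cells with force-coupled D2 receptor, plated overnight at 30 C, loaded with no-wash calcium dye. After a 10 s baseline, compound was pin-added and calcium flux read kinetically for 180 s; calcium rises flagged agonists.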
D2 PAM-2: human D2 receptor positive allosteric modulation; P14416; DiscoveRx D2 beta-arrestin cells, luminescence, 90 min; 100% = 57 uM dopamine signal; potentiation, % (test concentration not listed); hit rate 0.23% among 360,000; in the data active = potentiation above about 50%
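PathHunter beta-arrestin assay in DiscoveRx D2 cells. Compounds were added with an EC20 of dopamine (50 nM final) for 90 min at 37 deg C. Luminescence was read 1 h after detection reagent, with 57 uM dopamine as the EC100 control.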
Hits are given with their value; i = inactive; ? = inconclusive; nt = no result shown.

SMILES | D2 antagonist | D2 PAM-1 | D2 ag-1 | D2 ag-2 | D2 PAM-2
O=C(Nc1ccc(C(=O)OCc2cc(=O)n3nc(C4CC4)sc3n2)cc1)c1cccc(F)c1 | nt | i | nt | i | nt
COc1ccc(C(CNC(=O)C(C)Oc2ccc(Br)cc2)N2CCCCC2)cc1 (stereo not drawn) | 78.1 | i | i | i | i
CCN(CC)C(=O)Cn1c(=O)n(-c2ccc(Cl)c(Cl)c2)c(=O)c2c(C)c(C(=O)N(CC)CC)sc21 | nt | i | nt | i | nt
CCOc1ccc(-c2c(C(=O)N/N=C/c3ccc(C)o3)nnn2-c2nonc2N)cc1 | i | i | i | i | i
CC1CCC(=O)N(CCSc2ccccc2)CC1 (stereo not drawn) | 33 | i | i | i | i
COc1ccccc1OC(=O)CCN1c2ccccc2Sc2ccccc21 | i | i | i | i | i
COc1ccc(NC(=O)c2ccc(-c3cccc(Cl)c3C)o2)cc1 | nt | i | nt | i | nt
CSc1ccc2c(c1)C(N1CCN(C)CC1)Cc1ccc(F)cc1S2 (stereo not drawn) | nt | nt | i | nt | i
COc1ccc(-c2nc(NC(=O)c3[nH]c(C)c(C(C)=O)c3C)sc2C)cc1 | i | 30.8 | i | i | i
N#CCCN(C(=O)COC(=O)CSc1ccc(Cl)cc1)c1ccccc1 | nt | nt | i | nt | i
CC1=C(C(=O)OCc2ccccc2)C(c2ccccc2Br)NC(=O)N1 (stereo not drawn) | i | i | 97 | i | ?
CC1CCCCN1C(=O)NC12CC3CC(CC(C3)C1)C2 (stereo not drawn) | 34 | i | i | i | i
COc1ccc(Cc2nnc(NC(=O)c3c(-c4ccccc4)noc3C)s2)cc1 | i | 34 | i | i | i
CC(=O)OCCn1c(C)[n+](CCOC(C)=O)c2cc(Cl)c(Cl)cc21 | i | i | i | i | i
COC(=O)c1sc(=S)n(-c2ccccc2OC)c1N | i | 31 | i | i | i
CC12CCC(C(=O)N(CSC(=S)N/N=C\c3ccccc3)C1=O)C2(C)C (stereo not drawn) | 32 | i | i | i | i
Cc1ccc(CN(C(=O)c2ccc(OCC(C)C)cc2)c2ccccn2)o1 | nt | i | nt | i | nt
O=C(Nc1ccc2nc3n(c(=O)c2c1)CCCCC3)C(=O)N1CCN(c2ccc(F)cc2)CC1 | 34.3 | i | i | i | i
CN(CC(=O)Nc1ccccc1Cl)C(=O)COC(=O)c1ccc([N+](=O)[O-])cc1Cl | i | i | ? | i | 53
N/C(=N\OC(=O)c1ccc(F)cc1)c1cccc([N+](=O)[O-])c1 | i | i | ? | i | 64.8
COCCCNc1nc(NCc2ccc(C)cc2)c2cnn(C)c2n1 | nt | i | nt | i | nt
O=[N+]([O-])c1cccc(C2Nc3cccc4cccc(c34)N2)c1 | i | i | ? | i | 105.4
COCCn1nnnc1CN1CCN(c2cccc(C(F)(F)F)c2)CC1 | i | i | i | i | i
COCCCNC(=S)NC1CC2CCC(C1)N2Cc1ccccc1 (stereo not drawn) | i | i | i | i | i
CCOC(=O)C1CCN(Cc2ccc(F)c(F)c2)CC1 | i | i | i | i | i
SMILES | D2 antagonist | D2 PAM-1 | D2 ag-1 | D2 ag-2 | D2 PAM-2
O=C(CN1CCCC1)N1c2ccccc2Sc2ccc(Cl)cc21 | i | i | i | i | i
C=C(C)[C@@H]1CC[C@]2(C(=O)O)CC[C@]3(C)[C@H](CC[C@@H]4[C@@]5(C)CC[C@H](O)C(C)(C)[C@@H]5CC[C@]43C)[C@@H]12 | 36 | i | i | i | i
CC1=C(C(=O)OCCOc2ccccc2)C(c2coc3ccccc3c2=O)C2=C(CCCC2=O)N1 (stereo not drawn) | i | 43 | i | i | i
CC(=O)Nc1ccc(-c2csc(NC(=O)CC(NC(C)=O)c3ccccc3)n2)cc1 (stereo not drawn) | i | 36.1 | i | i | i
COc1cc(/C=C(\C#N)C(=O)Nc2ccccc2C(=O)O)cc(Cl)c1OC | i | 40.2 | i | i | i
Cc1cc2oc(C(=O)Nc3nonc3C)c(C)c2cc1Cl | i | 34 | i | i | i
COC(=O)CN1C(=O)N/C(=C/c2cc3c(cc2OC)OCO3)C1=O | i | 35 | i | i | i
CCN(CC)S(=O)(=O)c1ccc(C(=O)OCn2c(SC)nnc(C)c2=O)cc1 | 35.4 | i | i | i | i
CC(=O)Nc1ccc(N=Cc2c(O)c(C(=O)Nc3ccccc3)cc3ccccc23)cc1 | i | i | i | 65 | i
CC1(C)Cc2c(sc(/N=C/N3CCCC3)c2C#N)C(C)(C)N1 | 32.9 | i | i | i | i
Cc1ccc(C)c(Cn2c(=O)n(Cc3ccccc3)c(=O)c3c(C)c(C)sc32)c1 | nt | i | nt | i | nt
O=C1c2cccc3c(O)ccc(c23)C(=O)N1Cc1ccco1 | i | i | i | 61.1 | i
COc1ccc(N2CCN(C(CNC(=O)c3c(F)cccc3F)c3ccc4c(c3)OCO4)CC2)cc1 (stereo not drawn) | nt | i | nt | nt | nt
COCCSc1nnc(NC(=O)c2ccc([N+](=O)[O-])cc2)s1 | nt | i | i | nt | i
COc1cccc(/C=N/Nc2ccc(S(=O)(=O)O)cc2)c1O | nt | nt | i | nt | i
COCCCNC(=O)C1CCN(S(=O)(=O)c2c(C)noc2/C=C\c2ccc(OC)cc2)CC1 | i | i | i | i | i
Cc1ccc(OCc2nnc(SCC(=O)N3c4ccccc4Sc4ccc(Cl)cc43)o2)cc1 | i | i | i | i | 50
COc1ccccc1CNC(=O)C1CCCN(S(=O)(=O)c2ccc3c(c2)oc(=O)n3C)C1 (stereo not drawn) | nt | i | nt | i | nt
CC1(C)CC(=O)c2sc(NC(=O)C(C)(C)C)nc2C1 | i | i | i | i | i
Cc1ccc(-n2nc(CO)c(C(=O)NCCc3ccccc3)n2)cc1C | nt | i | nt | i | nt
CC(O)(c1cccc(F)c1)c1nc(-c2cnc3ccccc3c2)cs1 (stereo not drawn) | nt | nt | 147.7 | nt | 65.2
O=C(c1c[nH]c2ccccc12)N1CCOCC1 | i | i | i | i | i
O=C1c2ccccc2-c2onc3ccc(NCCCn4ccnc4)c1c23 | i | i | i | 48.7 | 66.5
O=C(CNC(=O)c1ccco1)OCc1c(F)cccc1Cl | i | 41 | i | i | i
Cc1cccc(CSc2cn(CC(=O)N3CCCCC3)c3ccccc23)c1 | nt | i | nt | i | nt
SMILES | D2 antagonist | D2 PAM-1 | D2 ag-1 | D2 ag-2 | D2 PAM-2
Cc1nc(NCc2ccco2)[nH]c(=O)c1CCC(C)C | 30 | nt | i | i | i
COc1cccc2cc(C(=O)NCc3ccc(Cl)cc3)c(=N)oc12 | 106 | i | i | i | i
COc1ccccc1N1CCN(C(=O)c2cnn(C(C)(C)C)c2C2CCN(C(=O)OC(C)(C)C)CC2)CC1 | nt | i | nt | nt | nt
COc1ccc(NC(=O)C2(C)Cc3c(-c4ccc(N(C)C)cc4)ccnc3O2)cc1 (stereo not drawn) | nt | nt | i | nt | i
CC(C)(C)C(=O)n1nc(-c2ccccc2)oc1=O | 31 | i | i | i | i
COc1ccc(OCc2nnc(SCC(=O)Nc3ccc(C)cc3)o2)cc1 | i | i | i | i | i
CC(C)CC(=O)N1CCN(Cc2cccc(F)c2)CC1 | i | i | i | i | i
Cc1ccccc1-c1nc2c(s1)CCc1onc(-c3ccc(Cl)cc3)c1-2 | i | i | i | i | i
CC1CCN(C(=O)CSc2nnc3ccc(-c4cccnc4)nn23)CC1 | 38 | i | i | i | i
